In the library only some 1.1% were active in any assay of this set; here they are far more common.
HePTP inhibitor – inhibitors of human HePTP phosphatase; 110,000 compounds, 0.64% hits; recombinant HePTP phosphatase activity, OD absorbance; inhibition, % at 20 µM; AID 521; P35236; in the data active = inhibition above about 50%
Target sequence (P35236 whole entry, looked up): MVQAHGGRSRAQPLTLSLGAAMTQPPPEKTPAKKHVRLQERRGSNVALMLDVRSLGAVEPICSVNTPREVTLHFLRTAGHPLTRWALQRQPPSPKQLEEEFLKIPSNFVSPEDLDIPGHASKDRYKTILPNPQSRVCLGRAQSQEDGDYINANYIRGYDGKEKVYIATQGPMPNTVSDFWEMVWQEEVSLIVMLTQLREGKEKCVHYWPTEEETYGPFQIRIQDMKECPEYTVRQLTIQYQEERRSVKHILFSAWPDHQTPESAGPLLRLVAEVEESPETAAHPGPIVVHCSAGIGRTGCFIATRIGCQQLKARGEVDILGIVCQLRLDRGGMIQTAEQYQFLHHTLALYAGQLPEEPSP
TNAP act mid DEA – human TNAP activation, intermediate phosphate acceptor; P05186; purified TNAP, CDP-star luminescence, 100 mM DEA, 30 min; hits give high values; scale: 0 levamisole-inhibited, 1 vehicle-only enzyme; activation factor at 20 µM; 64,000 tested, under 10 active; AID 813;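 active = activation factor of at least 2 at 20 µM, relative to controls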
Ec RNAP inh – inhibitors of Escherichia coli RNA polymerase | P0A8V2 | E. coli RNA polymerase, fluorescence transcription assay | inhibition, %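 (tested at 10 µM)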 | 62,000 compounds, 0.2% hits | AID 559; in the data active = inhibition above about 20%
Hsp90 inh – displaces geldanamycin probe from tumor Hsp90 | P07900 | NCI-N417 lysate Hsp90, Cy3B-geldanamycin FP displacement | inhibition, % at 30 µM | 64,000 compounds, 0.35% hits;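 active = inhibition above 50%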
HER2 expr 66K – Her2 kinase expression inhibition | P04626 | SKBR-3 HER2 protein level, AlphaScreen, 18-24 h; hits give low values | HER2 level % of control, % at 10 µM | 65,000 compounds, 0.69% hits;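 active = HER2 level under 5% of the carrier-only control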;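 also: lower value means stronger loss of Her2 protein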
MT1-MMP txn act – activates MT1-MMP transcription; HT1080 MT1-MMP promoter luciferase reporter, luminescence, overnight; hits give high values; AID 750; 86,000 compounds, 0.16% hits; activation factor at 10 µM;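 active = activation factor of at least 2 for MT1-MMP transcription at 10 µM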
A number is an active result; . = inactive; / = not tested or not shown.

SMILES	HePTP inhibitor	TNAP act mid DEA	Ec RNAP inh	Hsp90 inh	HER2 expr 66K	MT1-MMP txn act
CC1CN(c2oc(COc3ccc(Cl)cc3Cl)nc2C#N)CC(C)O1 (stereo unspecified)	.	.	.	.	-19	.
COc1cc2c(C)nc3onc(-c4ccccc4)c3c2cc1OC	.	.	.	.	.	.
CN(C)c1ccc(/C=C2/SC(N=Nc3c(O)[nH]c4ccccc34)=NC2=O)cc1	59.2	/	/	/	/	/
CC(=O)C1=C(O)C(=O)N(CC2CCCO2)C1c1ccc(Br)cc1 (stereo unspecified)	.	/	/	/	/	/
Cn1c(CNc2ccc(Cl)cc2)nc2ccccc21	.	.	.	.	.	.
COc1nsnc1NS(=O)(=O)c1ccc(NC(=S)NC(=O)c2sc3cc(F)ccc3c2Cl)cc1	102.0	/	/	/	/	/
Cc1c(-c2ccc(F)cc2)[n+](=O)c2c(n1[O-])CCC2	104.2	/	/	/	/	/
Cc1ccc(C2CC(=O)N3CN(c4ccc(Br)cc4)CSC3=C2C#N)o1 (stereo unspecified)	.	.	.	.	-19.5	/
O=C1N=c2ccccc2=C1c1[nH]c(=S)[nH]c1O	.	/	/	/	/	/
O=C1C2=C(SCCS2)C(=O)N1CCCO	.	.	.	.	1.1	.
O=C1NC(=S)N/C1=C\c1ccc(-c2cc([N+](=O)[O-])ccc2Br)o1	102.3	/	/	/	/	/
O=C(Nc1cccc(-c2nc3ccccc3[nH]2)c1)c1cccc(NC(=O)c2ccco2)c1	.	.	.	.	-17.3	.
O=C(Cc1ccc(F)cc1F)n1nnc2ccccc21	.	/	/	/	/	/
N#Cc1nc(COc2ccc(Cl)cc2)oc1N1CCCCCC1	.	.	.	.	.	.
N#CCSc1nc2cc(C(=O)N3CCC(C(N)=O)CC3)ccc2c2nc3ccccc3n12	.	.	.	.	-1.2	.
Cc1ccccc1C=Nc1ccc(O)cc1	.	/	/	/	/	/
COc1ccc(OC)c(/C=N/c2oc(-c3ccco3)c(-c3ccco3)c2C#N)c1	.	.	.	55	.	.
O=C(O)c1ccc2c(c1)C(=O)N(c1ccc(-c3nnc(-c4ccccc4)o3)cc1)C2=O	101.9	/	/	/	/	/
COc1ccc(CC(=O)Nc2ccc(Br)c(C)c2)cc1	.	/	/	/	/	/
CCOC(=O)CC1=C(C(=O)OCC)C(c2ccc(OC)cc2OC)C(C#N)=C(N)O1 (stereo unspecified)	.	.	.	.	-20	.
C=CCN1C(=O)/C(=C\c2ccc(-c3ccc([N+](=O)[O-])cc3Br)o2)C(=O)NC1=S	98.5	/	/	/	/	/
Cc1ccc(C)n1-c1ccc(C(=O)O)c(Cl)c1	102.4	/	/	/	/	/
Cc1ccc(C)n1-c1ccc(C(=O)O)cc1	/	/	/	/	/	.
O=C1NC(=S)N(c2cccc(Cl)c2)C(=O)/C1=C\c1ccc(N2CCCC2)cc1	.	/	/	/	/	/
CCc1ccccc1N=CC1=C(O)CC(c2ccccc2)CC1=O (stereo unspecified)	.	/	/	/	/	/
SMILES	HePTP inhibitor	TNAP act mid DEA	Ec RNAP inh	Hsp90 inh	HER2 expr 66K	MT1-MMP txn act
CCCOc1ccc(C(=O)CCN2CCCCC2)cc1	.	.	.	.	-20	.
Cc1ccc(C)n1-c1ccc(C(=O)O)c(O)c1	103.1	/	/	/	/	/
N#C/C(=C\c1ccc(O)c(O)c1)C(=O)NCCc1ccccc1	/	/	/	83.2	/	/
O=C(CSc1nnc(Cc2cc(=O)[nH]c(=O)[nH]2)n1-c1ccccc1)NCC1CCCO1 (stereo unspecified)	.	.	.	89.4	.	.
Cc1cc(C)cc(NC(=O)/C=C/C(=O)O)c1	.	/	/	/	/	/
O=C1NN(c2ccc(F)cc2)C(=O)/C1=C\c1ccc(-c2cccc(C(=O)O)c2)o1	102	/	/	/	/	/
O=C(O)c1cccc(-c2ccc(C=C3C(=O)c4ccccc4C3=O)o2)c1	98	/	/	/	/	/
O=C(/C=C/c1ccc(-c2ccc(Cl)cc2Cl)o1)Nc1cccnc1	.	/	/	/	/	/
N#Cc1nc(COc2ccccc2Cl)oc1N1CCCCCC1	.	.	.	.	.	.
CCOC(=O)c1c(C)sc(Sc2ccc(Cl)cc2[N+](=O)[O-])c1OC	102.0	/	/	/	/	.
N#CC(C#N)=c1ccc2c(c1)N1C3=C(CCCC3)CC3CCCCC31N=2 (stereo unspecified)	.	.	.	.	-27.8	.
CCSC1(SCC)N=C(N)C2(C#N)C(c3ccc(OC)c(OC)c3OC)C12C#N (stereo unspecified)	.	.	.	.	3.5	.
CC(=O)Oc1ccc(C(=O)N2c3ccccc3Sc3ccccc32)cc1	.	/	/	/	/	/
Cc1onc(-c2c(F)cccc2Cl)c1C(=O)N1CCN(c2ccccn2)CC1	.	/	/	/	/	/
O=C1c2cccc3cccc(c23)C(=O)N1CCCCO	.	/	/	/	/	/
Cc1ccc(N=Cc2c(C(F)(F)F)[nH]n(-c3ccccc3)c2=O)cc1	63.7	/	/	/	/	/
O=C1N=c2ccccc2=C1c1cc(-c2ccccc2)oc1O	56	/	/	/	/	/
COCCNc1nc(C(C)(C)C)nc2c1nnn2Cc1ccccc1Cl	.	.	.	.	-24.6	.
O=C(CCc1ccccc1)NNC(=O)c1ccc(Cl)cc1Cl	.	/	/	/	/	/
COC(=O)c1sccc1NC(=O)c1ccc(C)c([N+](=O)[O-])c1	.	/	/	/	/	/
O=C(CCc1ccccc1)Nc1c(F)cccc1F	/	/	/	/	/	2.3
CC1=C(C)C(=O)NC(Nc2nc(C)c3cc(C)cc(C)c3n2)N1 (stereo unspecified)	.	.	.	.	-14	.
NC1=NC(=O)/C(=C/c2cccc(OS(=O)(=O)c3ccc4ccccc4c3)c2)S1	.	/	/	/	/	/
O=C(Nc1ccc(-c2nc3ccccc3[nH]2)cc1)c1ccc(Br)o1	.	/	/	/	/	/
O=C1CC(N2CCN(c3ccc([N+](=O)[O-])cc3)CC2)C(=O)N1c1ccc(Br)cc1 (stereo unspecified)	.	/	/	/	/	/
SMILES	HePTP inhibitor	TNAP act mid DEA	Ec RNAP inh	Hsp90 inh	HER2 expr 66K	MT1-MMP txn act
Cc1ccc(C)n1-c1cc(C(=O)O)ccc1O	103.2	/	/	/	/	/
COc1ccc(S(=O)(=O)N(CC(=O)Nc2ccc(Br)cc2)c2ccc(C)cc2)cc1OC	.	/	/	/	/	/
O=C(Nc1ccccc1)NC1CCCCC1	88.9	/	/	/	/	.
Cc1cc2c(C)nc(-c3ccccc3)nc2o1	.	.	/	.	.	2
CC1(C)CC(=O)c2cnc(N)nc2C1	/	/	/	/	/	2.4
CCN(CC)CCNC(=O)c1ccc(NC(=S)NC(=O)c2cccnc2)cc1	.	/	/	/	/	/
CCOc1ccc(N/C(N)=N\c2nc(C)cc(C)n2)cc1	.	/	/	/	/	/
O=C(Nc1ccc(-c2nc3ccccc3[nH]2)cc1)c1ccc(Cl)c(Cl)c1	101.4	/	/	/	/	/
CC1(C)CC(NC(=O)c2cccc(Cl)c2)CC(C)(C)N1	102	/	/	/	/	/
C=CCN1C(=O)/C(=C\c2ccc(-c3ccccc3[N+](=O)[O-])o2)C(=O)NC1=S	.	/	/	/	/	/
Cc1cccc(OCCn2c(N)nc3ccccc32)c1	.	/	/	/	/	/
CC(=O)c1cnc2c(-c3ccc(Cl)cc3)cnn2c1C	/	/	/	/	/	2.1
CC1CN=C(N(C(=O)Nc2ccccc2)c2ccc(S(=O)(=O)N3CCOCC3)cc2)S1 (stereo unspecified)	.	.	.	.	1.3	.
CCOc1ccc(-c2[nH]ncc2Oc2ccccc2OCC)c(O)c1	.	.	.	.	-17.6	.
COC(=O)c1[nH]c2ccc(Br)cc2c1NC(=O)CN1CCCc2ccccc21	/	/	/	/	/	.
Cc1cccc(N2CCN(C(=O)c3cccc(Br)c3)CC2)c1C	.	/	/	/	/	/
Cn1nnnc1SCC(=O)Nc1c(Cl)cccc1Cl	.	.	.	.	-20.5	.
Oc1cccc2ccc(Nc3ccccn3)nc12	.	.	.	.	-20.4	.
CC1(C)C(=O)N(Cc2ccc([N+](=O)[O-])cc2)c2ccccc2N1C(=O)c1ccc(F)cc1	.	/	/	/	/	/

Source: PubChem BioAssay (several laboratories)
